GluA2 TARP mod: modulators of GluA2-stargazin AMPA receptor complexes, primary screen, cell-based, membrane potential dye | HEK293 GluA2+stargazin, membrane potential dye (FDSS), glutamate EC50; hits were called plate by plate, in both directions | AID 1259245, 2017 | calls only at 30 µM | 40,000 tested, 3.5% active | Voltage-dependent calcium channel gamma-2 subunit (Mus musculus) + Glutamate receptor 2 …;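 active means any of four per-well response measures lying three or more SD from its plate-wide compound average, in either direction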
Target sequence (O88602 whole entry, looked up): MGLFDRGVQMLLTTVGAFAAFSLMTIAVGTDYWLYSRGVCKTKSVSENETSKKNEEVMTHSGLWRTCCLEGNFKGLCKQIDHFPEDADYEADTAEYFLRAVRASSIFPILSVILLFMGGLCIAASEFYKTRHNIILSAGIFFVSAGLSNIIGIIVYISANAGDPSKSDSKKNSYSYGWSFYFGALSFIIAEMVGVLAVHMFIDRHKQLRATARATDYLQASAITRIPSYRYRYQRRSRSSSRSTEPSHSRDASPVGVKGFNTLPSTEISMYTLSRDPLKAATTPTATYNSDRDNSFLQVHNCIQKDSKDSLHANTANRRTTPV
Target sequence (P19491 whole entry, looked up): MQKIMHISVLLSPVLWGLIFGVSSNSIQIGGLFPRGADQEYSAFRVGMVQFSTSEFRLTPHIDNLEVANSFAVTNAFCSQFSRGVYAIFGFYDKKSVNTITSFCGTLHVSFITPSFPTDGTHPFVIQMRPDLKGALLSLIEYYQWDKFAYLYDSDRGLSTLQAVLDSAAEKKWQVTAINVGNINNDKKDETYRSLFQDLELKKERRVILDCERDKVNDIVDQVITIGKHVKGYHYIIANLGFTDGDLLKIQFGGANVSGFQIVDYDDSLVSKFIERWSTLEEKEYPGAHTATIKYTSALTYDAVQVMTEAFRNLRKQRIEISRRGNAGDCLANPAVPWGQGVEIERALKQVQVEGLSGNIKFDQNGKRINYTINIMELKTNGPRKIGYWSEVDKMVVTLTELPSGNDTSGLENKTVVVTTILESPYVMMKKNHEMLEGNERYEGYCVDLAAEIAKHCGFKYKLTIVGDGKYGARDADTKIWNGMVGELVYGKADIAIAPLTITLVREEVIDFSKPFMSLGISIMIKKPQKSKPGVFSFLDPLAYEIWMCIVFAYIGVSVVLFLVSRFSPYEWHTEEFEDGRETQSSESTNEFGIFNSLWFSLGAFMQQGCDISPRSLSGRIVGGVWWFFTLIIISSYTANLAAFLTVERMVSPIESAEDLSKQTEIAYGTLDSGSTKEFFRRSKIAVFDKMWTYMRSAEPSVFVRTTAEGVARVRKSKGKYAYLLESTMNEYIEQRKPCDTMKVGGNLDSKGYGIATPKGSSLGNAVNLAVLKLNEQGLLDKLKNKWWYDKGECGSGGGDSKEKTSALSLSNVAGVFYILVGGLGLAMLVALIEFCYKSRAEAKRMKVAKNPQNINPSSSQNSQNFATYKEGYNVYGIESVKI
GIRK2 activator: activators of NPY4-receptor-primed GIRK2 channels, summary, cell-based, HEK293, thallium flux; G protein-activated inward rectifier potassium channel 2 (Homo sapiens), P48051; HEK293 GIRK2/NPY4 cells, thallium flux fluorescence; activation (% efficacy), % for hits at 37.5 µM; 34,000 tested, under 10 active; AID 1259324, 2017;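 active means primary screen hit, no activity in plain HEK293 cells, and in GIRK2-only cells above 5% efficacy rising with concentration; inactive means the rest, including fluorescent compounds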;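 further: efficacy is normalized control-subtracted fluorescence 15 s after thallium addition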
Large screens that a line does not name were inactive. The full list was thinned out, with hits kept by preference.

CN(C1CCCC1)S(=O)(=O)c1ccc(C(=O)Nc2cccc(Br)c2)cc1	none (no result: GIRK2 activator)
Cc1ccsc1C(O)CNC(=O)Cc1ccccc1Cl (stereo not given)	none
COCc1c(C(=O)Nc2ccc(NC(C)=O)cc2)nnn1-c1cc(C)cc(C)c1	none
COC(=O)c1ccc(NC(=O)c2cc(=O)c(OC)co2)cc1	none
O=C(Nc1cccc(Cl)c1)N1CCC2(CC1)NC(=O)N(Cc1ccccc1)C2=O	GluA2 TARP mod active
Cn1nc2c3c(cccc3c1=O)-c1ccccc1-2	GluA2 TARP mod active (no result: GIRK2 activator)
Cc1ccc(S(=O)(=O)N2CCCCC2CC(=O)NC2CCCCC2)cc1 (stereo not given)	none (no result: GIRK2 activator)
Cc1ccc(-n2nnc(C(=O)OCc3nc(-c4ccccc4C)oc3C)c2C)cc1	GluA2 TARP mod active (no result: GIRK2 activator)
O=S(=O)(NCC(O)(c1ccccc1)C(F)(F)F)c1ccc(F)c(Cl)c1 (stereo not given)	none
CSc1ccccc1NC(=O)C(=O)NCC1CCN(Cc2ccco2)CC1	none
O=C(Nc1ccc(F)cc1)c1ccc(S(=O)(=O)c2ccc(Cl)cc2)nc1	none
CSc1cccc(NC(=O)Cn2cc(-c3nc(-c4cccs4)no3)ccc2=O)c1	none
COc1cc(-c2nnc(NC(=O)c3cc(C)n(C)n3)o2)cc(OC)c1OC	GluA2 TARP mod active
COc1ccc(CCNC(=O)CC2CCCCN2S(=O)(=O)c2ccc(Cl)cc2)cc1OC (stereo not given)	GluA2 TARP mod active (no result: GIRK2 activator)
COc1ccc(-c2csc(-n3nc(C)cc3NC(=O)c3cccs3)n2)cc1OC	none
O=C(NCC(c1ccco1)N1CCOCC1)NC1CCCCC1 (stereo not given)	none
CCOc1cc(/C=C/c2ccc3cccc(O)c3n2)ccc1OC	GluA2 TARP mod active (no result: GIRK2 activator)
COCC(C)(O)CNC(=O)c1ccccc1C(F)(F)F (stereo not given)	none
CC(C)c1nnc(C2CCN(C(=O)Cn3c(=O)oc4ccccc43)CC2)o1	none
COC(=O)C1=C(CS(=O)(=O)c2ccccc2)NC(=O)NC1c1ccc(OC)c(OC)c1 (stereo not given)	GluA2 TARP mod active (no result: GIRK2 activator)
COc1ccc(C)c2sc(N(CCN3CCOCC3)C(=O)c3ccc(Cl)s3)nc12	GluA2 TARP mod active (no result: GIRK2 activator)
COc1ccc(NC(=O)CSc2nnc(C)c3ccccc23)c(OC)c1	none
O=C(Cc1cc(-c2cccs2)on1)NCCCn1ccnc1	none
COc1cc(/C=C/c2ccc3cccc(O)c3n2)ccc1O	GluA2 TARP mod active (no result: GIRK2 activator)
COc1ccc(OC)c(-c2csc(NC(=O)c3ccc(SC(C)C)cc3)n2)c1	none
COc1ccc(C(CNC(=O)c2ccc3ccccc3c2)N2CCOCC2)cc1 (stereo not given)	GluA2 TARP mod active (no result: GIRK2 activator)
C=C(C)Cn1c(N=Nc2c(O)[nH]c3ccccc23)nc2c1c(=O)n(C)c(=O)n2C	none (no result: GIRK2 activator)
CN(C)C(=O)Cc1ccc(NC(=O)Nc2ccc(Cl)c(Cl)c2)cc1	GluA2 TARP mod active
O=C(/C=C/c1ccc2c(c1)OCO2)Nc1ccc2c(c1)N(C(=O)C1CC1)CC2	GluA2 TARP mod active
COC(=O)C(C)n1c(C)cn2c3c(=O)n(C)c(=O)n(C)c3nc12 (stereo not given)	GluA2 TARP mod active
CS(=O)(=O)N1CCN(CCNC(=O)c2cnc3ccccc3n2)CC1	none (no result: GluA2 TARP mod)
CS(=O)(=O)N1CCC(Cn2c(C(F)(F)F)nc3ccccc32)CC1	none
O=C(NCC(O)(c1ccco1)C1CC1)c1cc(Cl)ccc1Cl (stereo not given)	none
Cc1ccc(S(=O)(=O)N2CCC(C(=O)Nc3nc(-c4ccc(C)c(C)c4)cs3)CC2)cc1	none (no result: GIRK2 activator)
COc1ccc(CCNC(=O)CC2CCCCN2S(=O)(=O)c2ccccc2)cc1 (stereo not given)	none (no result: GIRK2 activator)
COc1ccc(NC(=O)CSc2nc(-c3ccc(Cl)cc3)cs2)c(OC)c1	none
COc1ccc(CNC(=O)C(=O)Nc2c3c(nn2C(C)(C)C)CS(=O)(=O)C3)cc1	none
COc1cccc2cc(C(=O)Nc3nnc(-c4cc(C)nn4C)o3)oc12	GluA2 TARP mod active
COc1ccc(S(=O)(=O)CC(=O)N(Cc2ccccc2)Cc2ccccc2)cc1	none
COc1cc([N+](=O)[O-])ccc1NC(=O)Cc1ccc(S(C)(=O)=O)cc1	none (no result: GIRK2 activator)
CC(C(=O)Nc1ccc(Cl)c(Cl)c1)N1C(=O)C2CC=C(Cl)CC2C1=O (stereo not given)	GluA2 TARP mod active (no result: GIRK2 activator)
COCCN1CCC(CNS(=O)(=O)CCc2ccc(OC)cc2)CC1	none
Cc1ccc(NS(=O)(=O)c2ccccc2)c(C(=O)c2ccccc2)c1	GluA2 TARP mod active (no result: GIRK2 activator)
O=C(Cn1c(CO)cnc1SCc1c(F)cccc1Cl)NC1CCCC1	GluA2 TARP mod active
O=C(Cc1c[nH]c2ccccc12)N1CCN(c2cc(-c3cccnc3)[nH]n2)CC1	none (no result: GluA2 TARP mod)
COc1ccc(N2CCN(C(c3cccs3)C(C)NS(=O)(=O)c3ccc(F)cc3)CC2)cc1 (stereo not given)	none (no result: GIRK2 activator)
COc1ccc(C)cc1NC(=O)c1cc2c(=O)n3cc(C)ccc3nc2n1Cc1ccccc1	GluA2 TARP mod active
CCN(C(=O)c1ccc(=O)n(Cc2ccc(F)cc2)c1)c1cccc(C)c1	none
COc1cccc(NC(=O)Cn2c(C)nc3c(sc4ccccc43)c2=O)c1	none (no result: GluA2 TARP mod)
CCN(C(=S)NC(=O)c1ccc(OC)c(Br)c1)c1ccccc1	none (no result: GIRK2 activator)
O=C(Cn1cnc(-c2ccccc2)cc1=O)NCc1ccc2c(c1)OCO2	none
O=C(Nc1nc2ccc([N+](=O)[O-])cc2s1)c1ccc(=O)n(Cc2c(F)cccc2Cl)c1	GluA2 TARP mod active
CCOC(=O)N1CCc2c(sc(NC(=O)c3cc(C)n(CC)n3)c2C(N)=O)C1	none (no result: GluA2 TARP mod)
Cc1ccc2nc(N(CCN3CCOCC3)C(=O)c3ccc([N+](=O)[O-])o3)sc2c1	GluA2 TARP mod active (no result: GIRK2 activator)
COCCCn1c(N)c(S(=O)(=O)c2ccc(OC)cc2)c2nc3ccccc3nc21	none
CCOc1ccccc1NC(=O)CN1CCN(c2ncnc3c2nnn3C)CC1	none
Cc1ccc(-c2ccc(=O)n(CCCC(=O)N3c4ccccc4CC3C)n2)cc1 (stereo not given)	GluA2 TARP mod active
Cc1ccc(C(=O)Nc2ccc(C(=O)NCCNC(=O)c3ccccc3C)cc2)cc1	GluA2 TARP mod active (no result: GIRK2 activator)
CCOC(=O)c1ccc(NS(=O)(=O)N(C)C)cc1	none (no result: GIRK2 activator)
CCOC(=O)N1CCC(NC(=O)c2csc(Nc3ccccc3)n2)CC1	none (no result: GluA2 TARP mod)
COc1ccc(S(=O)(=O)N2CCCc3cc(NS(=O)(=O)c4ccc(F)cc4)ccc32)cc1	none (no result: GIRK2 activator)
Cc1cc(C(=O)NCC(O)c2cccn2C)c(C)o1 (stereo not given)	none
O=C(c1cccc(S(=O)(=O)N2CCOCC2)c1)N1CCCc2ccccc21	none (no result: GIRK2 activator)
CCS(=O)(=O)c1ccc(CC(=O)Nc2cc(C)nn2C(C)C)cc1	none
COc1ccccc1C(=O)NCCNc1ccc(Nc2cccc(C)n2)nn1	none (no result: GluA2 TARP mod)
CCC/C(O)=C(\C#N)c1nc2ccccc2[nH]1	GluA2 TARP mod active
COC(=O)c1scc(-c2ccccc2)c1S(=O)(=O)N1CCCC1	none (no result: GIRK2 activator)
COCCCn1c(N)c(S(=O)(=O)c2ccc(Cl)cc2)c2nc3ccccc3nc21	GluA2 TARP mod active
Cc1cc(C)c(NC(=O)Cn2c(=O)n(C3CC3)c(=O)c3nscc32)c(C)c1	none
COc1cc(/C=C2\Oc3cc(OC(=O)c4ccccc4F)ccc3C2=O)cc(OC)c1OC	GluA2 TARP mod active (no result: GIRK2 activator)
COc1ncccc1C(=O)Nc1onc2c1CSC2	GluA2 TARP mod active
COC(=O)c1scc(-c2ccccc2)c1S(=O)(=O)N1CCN(c2ncccn2)CC1	none (no result: GIRK2 activator)
CCCNC(=O)C(=O)c1cn(CC(=O)N2CCOCC2)c2ccccc12	none (no result: GIRK2 activator)
COC(=O)Nc1nc(CC(=O)Nc2ccccc2C(N)=O)cs1	none (no result: GluA2 TARP mod)
COc1ccccc1-c1nnc(NC(=O)c2ccccc2)o1	none (no result: GIRK2 activator)
CCc1ccccc1NC(=O)CSc1nc2ccsc2c(=O)n1CCc1ccccc1	none
